Shown is part of a subset that was picked to be rich in hits.
ROS inducer: cancer cell ROS induction | U2OS ROS induction, H2DCF-DA fluorescence | ROS induction (% of piperlongumine), % at 10 µM | 2% of 46,000 active | AID 624156; in the data active = ROS induction above about 79%, passing the limit was not always enough;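 note: 0% = DMSO vehicle median and 100% = reference compound median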
* hit, by the source's call.

Screening C[C@@H]1CN([C@@H](C)CO)C(=O)Cc2cc(NC(=O)Cc3ccccc3)ccc2O[C@@H]1CN(C)CC1CCCCC1 returned ROS inducer 4.
Screening Cn1c(=NC(=O)c2ccc(S(=O)(=O)N3CCCCC3)cc2)sc2c3ccccc3ccc21 returned ROS inducer -11.
Screening C[C@H]1CN([C@@H](C)CO)C(=O)Cc2cc(NC(=O)Cc3ccccc3)ccc2O[C@H]1CN(C)Cc1ccc(Oc2ccccc2)cc1 returned ROS inducer 64.
`COC(=O)c1cc(S(=O)(=O)/C=C/c2ccccc2)c(Cl)cc1Cl` gave ROS inducer 121*.
C[C@@H]1CN([C@@H](C)CO)C(=O)c2cccc(NC(=O)c3ccc(-c4nccs4)cc3)c2O[C@@H]1CN(C)S(=O)(=O)c1cccs1 was read as ROS inducer 29.
`COCCn1c(C)cc(C=C2C(=O)N(C)C(=S)N(C)C2=O)c1C` gave ROS inducer 26.
COc1ccccc1C(=O)Nc1ccc(CC#N)cc1 was read as ROS inducer 2.
For COC(=O)c1sc2ccccc2c1NC(=O)c1ccc(S(=O)(=O)N(C)c2ccccc2)cc1 the results were ROS inducer 8.
CC1=C(C(=O)Nc2ccccn2)C(c2ccc(C)cc2)C2=C(CC(C)(C)CC2=O)N1 (stereo unspecified) was read as ROS inducer 23.
Screening C=CC[C@]12N=C(c3ccc(OCCCO)cc3)O[C@H]1c1ccccc1N(CCS(=O)(=O)c1ccccc1)C2=O returned ROS inducer 16.
Screening CCOC(=O)c1c(NC(=O)CSc2nc(C)cc(C(F)(F)F)n2)sc2c1CCCC2 returned ROS inducer -3.
For Nc1ccc(S(=O)(=O)NCCC2=CCCCC2)cc1 the results were ROS inducer -4.
O=C(Nc1nccs1)c1cc2ccccc2oc1=Nc1ccc(Cl)cc1 was read as ROS inducer -3.
For COc1ccc(CCNC(=O)[C@@]2(Sc3ccc(C)cc3)CC(=O)N(C(C)C)[C@@H]2c2ccc(CO)cc2I)cc1 the results were ROS inducer 20.
`COCCOC(=O)N1C(=O)[C@@]2(c3cc(C#Cc4ccc(OC)cc4)ccc31)[C@H](c1ccc(O)cc1)N1[C@H](c3ccccc3)[C@H](c3ccccc3)OC(=O)[C@H]1[C@@H]2C(=O)NC[C@H](O)c1ccccc1` gave ROS inducer 17.
Screening COc1ccc(/C=C2\CCc3ccccc3C2=O)cc1CN1CCOCC1 returned ROS inducer 9.
Screening COc1ccccc1C1N(c2ccc(Cl)cc2)C(=O)N2CCCN12 (stereo unspecified) returned ROS inducer -6.
`COc1ccc(/C=C/C(=O)CC(=O)/C=C/c2cccc(O)c2OC)cc1O` gave ROS inducer 98*.
Screening C[C@@H]1CN([C@@H](C)CO)C(=O)c2cccc(NS(=O)(=O)c3cn(C)cn3)c2O[C@@H]1CN(C)Cc1ccc2c(c1)OCO2 returned ROS inducer -8.
Screening COc1ccc(NC(=O)c2ccccc2NC(=O)COc2ccc([N+](=O)[O-])cc2)cc1 returned ROS inducer -15.
Screening C[C@H]1CN([C@@H](C)CO)C(=O)c2cccc(NC(=O)Nc3ccc(F)cc3)c2O[C@@H]1CN(C)Cc1ccc2c(c1)OCO2 returned ROS inducer 16.
Cc1ccccc1CSCCC(=O)NC1CCCCC1 was read as ROS inducer -5.
For Cc1nc2ccccn2c1-c1ccnc(SCC(=O)Nc2ccc(C(C)C)cc2)n1 the results were ROS inducer 1.
C[C@@H]1CCCCO[C@@H](CN(C)C(=O)c2ccccc2)[C@@H](C)CN([C@H](C)CO)C(=O)c2cc(NS(=O)(=O)c3cccs3)ccc2O1 was read as ROS inducer 5.
For CCOC(=O)c1cnc2ccc(OCC)cc2c1N1CCN(c2ccccc2)CC1 the results were ROS inducer 128*.
Screening COC(=O)C(CC#Cc1ccc2c(c1)[C@]1(C(=O)N2)[C@H](C(=O)NC[C@H](O)c2ccccc2)[C@H]2C(=O)O[C@H](c3ccccc3)[C@H](c3ccccc3)N2[C@@H]1c1ccc(OCCO)cc1)C(=O)OC returned ROS inducer 23.
`Cc1ccc(S[C@]2(C(=O)NC(C)C)CC(=O)N(C3CCCCC3)[C@@H]2c2ccc(CO)cc2I)cc1` gave ROS inducer 201*.
C[C@@H]1CCCCO[C@@H](CN(C)C(=O)C2CCCCC2)[C@@H](C)CN([C@H](C)CO)C(=O)c2cc(NS(=O)(=O)c3cccs3)ccc2O1 was read as ROS inducer 109*.
Screening Cn1c(SCCCN2C(=O)c3cccc4cccc(c34)C2=O)nnc1-c1cccs1 returned ROS inducer 38.
COc1ccc(NC(=O)CSc2nc(C)cc(=O)[nH]2)cc1 was read as ROS inducer 5.
For C[C@H]1CN([C@@H](C)CO)C(=O)c2cccc(NC(=O)Nc3ccc4c(c3)OCO4)c2O[C@@H]1CN(C)Cc1ccc(C(=O)Nc2ccccc2N)cc1 the results were ROS inducer 123*.
O=[N+]([O-])c1ccc(N2CCNCC2)cc1NCc1ccccn1 was read as ROS inducer 6.
`COc1cc(-c2nnc(SCC(=O)c3cccc([N+](=O)[O-])c3)n2-c2ccccc2)cc(OC)c1OC` gave ROS inducer 95*.
Screening CCn1c(C)nc2c(=O)oc3ccccc3c21 returned ROS inducer 13.
For C[C@@H]1CN([C@H](C)CO)C(=O)c2cc(NS(C)(=O)=O)ccc2O[C@@H]1CN(C)S(=O)(=O)c1ccccc1 the results were ROS inducer 102*.
Screening C[C@@H]1CCCCO[C@@H](CN(C)C(=O)C2CCCCC2)[C@@H](C)CN([C@H](C)CO)C(=O)c2cc(NS(=O)(=O)c3ccccc3)ccc2O1 returned ROS inducer 110*.
For COC(=O)c1ccc2c(c1)N(CC#N)C(=O)CS2 the results were ROS inducer 1.
CC(C)CCSc1nc(N)c2c3c(sc2n1)CCCC3C (stereo unspecified) was read as ROS inducer 34.
COc1ccc(CCNC(=O)c2ccc(Sc3ccc(C)cc3)c(NC(C)=O)c2)cc1OC was read as ROS inducer -12.
Screening C[C@H]1CN([C@@H](C)CO)C(=O)Cc2cc(NC(=O)Nc3ccc(F)cc3)ccc2O[C@@H]1CN(C)Cc1ccc(C(=O)Nc2ccccc2N)cc1 returned ROS inducer 25.
`O=C(NCCc1ccccc1)c1ccc(Cl)cc1` gave ROS inducer 12.
Screening N#Cc1c(C(F)(F)F)cc(-c2cccs2)nc1SCC(=O)Nc1sc2c(c1C#N)CCC2 returned ROS inducer 13.
C=CC[C@]12N=C(c3ccc(OCCCO)cc3)O[C@H]1c1ccccc1CN(CCS(=O)(=O)c1ccccc1)C2=O was read as ROS inducer 13.
`C[C@H]1CN([C@@H](C)CO)C(=O)Cc2cc(NC(=O)Cc3ccccc3)ccc2O[C@@H]1CN(C)CC1CCCCC1` gave ROS inducer 108*.
For COc1ccc2nc(C)cc(Nc3ccccc3)c2c1 the results were ROS inducer 27.
For CC(=O)OCCCNC(=O)c1cc2ccccc2oc1=O the results were ROS inducer 3.
For C[C@H](CO)N1C[C@H](C)[C@H](CN(C)Cc2cccc(C(F)(F)F)c2)Oc2ncc(-c3ccccc3)cc2C1=O the results were ROS inducer 47.
Screening Cn1cccc1/C=N/n1c(COc2ccccc2)n[nH]c1=S returned ROS inducer 29.
C[C@H]1CN([C@@H](C)CO)C(=O)c2cccc(NC(=O)c3cnccn3)c2O[C@H]1CN(C)Cc1ccc(-c2ccccc2)cc1 was read as ROS inducer 43.
Screening Cc1ccc(S(=O)(=O)Nc2ccc3c(c2)C(=O)N([C@H](C)CO)C[C@H](C)[C@@H](CN(C)C)OCCCC[C@@H](C)O3)cc1 returned ROS inducer 0.
For CC(=O)Oc1ccc(-c2coc3cc(OC(C)=O)cc(OC(C)=O)c3c2=O)cc1 the results were ROS inducer 26.
